From PubChem BioAssay
Rows were chosen to be rich in hits. Some 12% of all compounds tested hit in one or more screens of this group.
Sfp inh: qHTS Assay for Inhibitors of Bacillus subtilis Sfp phosphopantetheinyl transferase (PPTase); Biochemical Sfp PPTase activity, qHTS; Potency, µM, for inactives: largest response in the series, negative = inhibition, most hits filed as inhibitors; 3.5% of 310,000 active;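 note: the enzyme is Sfp with the accession as filed and its product quenches rhodamine fluorescence; 0% = enzyme reaction without inhibitor and -100% = no enzyme wells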
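Sfp 15 nM + cpd, 15 min RT; start w/ rhodamine-CoA 5 uM, BHQ-2-YbbR 12.5 uM (final); 50 mM Hepes pH 7.6, 10 mM MgCl2, 0.01% NP-40, 0.01% BSA; read 525/598 nm at 0 and 30 min.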
ALDH1A1 inh: qHTS Assay for Inhibitors of Aldehyde Dehydrogenase 1 (ALDH1A1); Aldehyde dehydrogenase 1A1 (Homo sapiens), P00352; Potency, µM (highest dose often 75.3 µM), inactives show top-dose activity, negative = inhibition, most hits filed as inhibitors; Purified ALDH1A1, NADH fluorescence, propionaldehyde substrate; 7.3% of 220,000 active; AID 1030, 2008; active = well fitted inhibition curve with a large enough effect, not every such curve was filed as active; inconclusive = small, poorly fitted or top-dose-only effect, or another doubt; inactive = no such curve, though single readings can be large or run the other way;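 note: plate controls were no enzyme wells and a reference inhibitor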
VP16 counter: VP16 counterscreen qHTS for inhibitors of ROR gamma transcriptional activity; 3.5% of 310,000 active; Drosophila S2 Gal4-VP16 UAS-luciferase, luminescence, 20 h; Potency, µM (doses to about 53.6 µM), for inactives: at the top dose activity, negative = inhibition, usual class: inhibitors;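 note: Gal4-VP16 expression switched on by copper sulfate through the metallothionein promoter; nearly all actives have a fitted effect of over 50% in size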
PLK1 PBD inh: qHTS for Inhibitors of PLK1-PDB (polo-like kinase 1 - polo-box domain): Primary Screen; Serine/threonine-protein kinase PLK1 (Homo sapiens), P53350; Plk1 PBD binding of FITC phosphopeptide, fluorescence polarization; Potency, µM, for the others: max response, negative = inhibition, hits mostly inhibitors; 2.8% of 360,000 active; AID 720504, 2013; note: series mostly up to about 57 µM; nearly all actives have a fitted effect of over 65% in size
Target sequence (P53350 whole entry, looked up, the tested form may be a part): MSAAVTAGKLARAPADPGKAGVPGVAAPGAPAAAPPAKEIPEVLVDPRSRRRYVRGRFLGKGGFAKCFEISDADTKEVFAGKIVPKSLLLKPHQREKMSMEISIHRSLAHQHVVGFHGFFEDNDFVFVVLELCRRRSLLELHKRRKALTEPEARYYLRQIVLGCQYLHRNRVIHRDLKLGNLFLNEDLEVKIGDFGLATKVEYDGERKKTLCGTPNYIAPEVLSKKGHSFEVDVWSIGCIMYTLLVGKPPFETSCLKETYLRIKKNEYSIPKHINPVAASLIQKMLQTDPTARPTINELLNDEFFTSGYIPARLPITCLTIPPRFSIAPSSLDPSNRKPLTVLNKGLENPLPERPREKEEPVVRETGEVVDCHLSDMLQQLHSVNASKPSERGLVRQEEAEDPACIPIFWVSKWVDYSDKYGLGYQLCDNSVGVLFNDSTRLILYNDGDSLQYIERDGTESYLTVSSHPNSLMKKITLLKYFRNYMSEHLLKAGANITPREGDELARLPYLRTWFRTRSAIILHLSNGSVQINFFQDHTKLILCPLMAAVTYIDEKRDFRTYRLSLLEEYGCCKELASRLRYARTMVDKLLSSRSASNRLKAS
RORgamma inh: qHTS for inhibitors of ROR gamma transcriptional activity; Nuclear receptor ROR-gamma (Mus musculus), P51450; Drosophila S2 Gal4-RORgamma UAS-luciferase reporter, 20 h; Potency, µM (titrated, usually from 53.6 µM), for inactives: at the highest dose activity change, negative = inhibition, actives largely listed as inhibitors; 5.4% of 310,000 active; note: nearly all actives have a fitted effect of over 60% in size
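A Gal4/UAS one-hybrid system in insect cells: metallothionein-promoter Gal4–ROR gamma fusion plus Photinus luciferase reporter. Copper sulfate 700 uM final, 20 hr ambient incubation, luminescent detection after 10 min with reagent.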
* marks the source's active call; other numbers are inactive results; [ ] = dose if it differs, or a comment. Unless noted, calls come from the whole dose curve; as a rule, active = well fitted curve in the direction sought with a large enough effect; inconclusive = small, poorly fitted or top-dose-only effect, or another doubt; inactive = no such curve, though single readings can be large; an effect the other way counts as inactive or inconclusive. Unless noted, % is set by controls: 0 for no effect and ±100 for the full control effect; potency is the fitted concentration of half-maximal effect.

For CCN1/C(=C/C=C/c2sc3ccccc3[n+]2CC)Sc2ccccc21 the results were Sfp inh 79µM*, VP16 counter inconclusive, PLK1 PBD inh 12% and RORgamma inh inconclusive.
For OCC[C@@H]1C[C@H](O)[C@@H](O)[C@@]2(CCCCO2)O1 the results were PLK1 PBD inh -5%.
COCC(=O)Nc1ccc(OC)c(Cl)c1 was read as Sfp inh 6%, ALDH1A1 inh -6%, VP16 counter 2%, PLK1 PBD inh -8% and RORgamma inh -9%.
`O=[N+]([O-])c1ccc(CN2CC(N3CCC(Cc4ccccc4)CC3)CS2(=O)=O)cc1` (stereo not drawn) gave PLK1 PBD inh -10%.
For O=c1c(CCc2ccccc2)nc2cnc(N3CCOCC3)nc2n1C1CC1 the results were Sfp inh 9%, ALDH1A1 inh inconclusive, VP16 counter -11% and RORgamma inh 9%.
Screening COc1cccc(Cn2c(NCc3ccco3)nc3c2c(=O)n(C)c(=O)n3C)c1 returned Sfp inh -3%, ALDH1A1 inh -2%, VP16 counter 2.8µM*, PLK1 PBD inh -3% and RORgamma inh -38%.
`O=C(Nc1cnn(Cc2ccc(Cl)cc2Cl)c1)c1noc2c1CCCC2` gave Sfp inh -15%, ALDH1A1 inh 14µM*, VP16 counter -8%, PLK1 PBD inh -12% and RORgamma inh inconclusive.
Cc1nn(-c2ccc(Cl)cc2)c(Cl)c1/C=N/NC(=O)c1ccc(NS(=O)(=O)c2cccs2)cc1 was read as PLK1 PBD inh 24µM*.
Screening CSc1nc(N)nc(SCC(=O)C(C)(C)C)c1C#N returned Sfp inh 18%, ALDH1A1 inh inconclusive, VP16 counter 18%, PLK1 PBD inh -7% and RORgamma inh 43%.
CC(=O)Nc1ccc(S(=O)(=O)NCC(=O)OCC(=O)N2CCN(c3ccccc3)CC2)cc1 was read as Sfp inh 18%, ALDH1A1 inh 20µM*, VP16 counter 0%, PLK1 PBD inh 1% and RORgamma inh -4%.
`CCCCn1c(O)c(N=Nc2ccccn2)c2ccccc21` gave Sfp inh inconclusive, ALDH1A1 inh inconclusive, VP16 counter inconclusive, PLK1 PBD inh 4% and RORgamma inh 10µM*.
`COc1cccc(/C=C2\SC(=S)N(CCCC(=O)Nc3ccc(C(=O)O)cc3)C2=O)c1` gave Sfp inh -11%, VP16 counter -6%, PLK1 PBD inh -16% and RORgamma inh -8%.
Screening Nc1nc2c(Br)ccc(Br)c2cc1C(=O)NCc1cccc2ccccc12 returned PLK1 PBD inh -4%.
`O=C(C/C=N/OCc1ccc(F)cc1Cl)c1cnc(-c2ccccc2)s1` gave Sfp inh 21%, ALDH1A1 inh -7%, VP16 counter -8%, PLK1 PBD inh -4% and RORgamma inh -7%.
`O=C1NC(=O)C(=Cc2ccccc2[N+](=O)[O-])S1` gave PLK1 PBD inh 13µM*.
Screening O=S(=O)(Nc1cc(Sc2ncn[nH]2)c(O)c2ccccc12)c1ccccc1 returned Sfp inh 8.9µM*, ALDH1A1 inh 14µM*, VP16 counter 7.1µM*, PLK1 PBD inh 2.1µM* and RORgamma inh 7.9µM*.
For Cc1ccc(S(=O)(=O)N(CC(=O)NCC2CCCO2)C2CCCCC2)cc1 (stereo not drawn) the results were Sfp inh 10%, VP16 counter -8%, PLK1 PBD inh -10% and RORgamma inh 4%.
Cc1ccn2c(CCc3nnc4cc(C)ccn34)nnc2c1 was read as ALDH1A1 inh 6%[13.5 µM].
Screening Cc1ccc(-c2ccc(CN3C(CC(C)C)C(=O)N(Cc4cn(CC5CCCCC5)nn4)CCS3(=O)=O)cc2)cc1 (stereo not drawn) returned PLK1 PBD inh -7%.
For CCOC(=O)CN1C(=O)N[C@@H](CCc2ccccc2)[C@H](C(=O)OC)[C@H]1C the results were Sfp inh 3%, ALDH1A1 inh 0%[13.5 µM] and PLK1 PBD inh -4%.
O=[N+]([O-])c1cccnc1N/N=C/c1ccccc1O was read as Sfp inh 18%, ALDH1A1 inh 89µM*, VP16 counter -4%, PLK1 PBD inh 0% and RORgamma inh -26%.
Screening N#CCCn1c(=O)c(-c2ccc(Cl)cc2)nc2cnc(N3CCNCC3)nc21 returned Sfp inh -19%, ALDH1A1 inh inconclusive, VP16 counter inconclusive and RORgamma inh inconclusive.
For Cc1noc(-c2ccc(CSCCC(=O)O)cc2)c1NC(=O)OC(C)c1ccccc1Cl (stereo not drawn) the results were Sfp inh 1%, VP16 counter -11% and RORgamma inh -1%.
`Cc1ccccc1S(=O)(=O)NC(=O)C1(C)CCN1C(=O)C1(c2ccccc2)CC1` (stereo not drawn) gave PLK1 PBD inh -4%.
Screening CCCN(CCC)CCCNC(=S)Nc1ccc2nc(N3CCCC3)cc(C)c2c1 returned Sfp inh 19%, ALDH1A1 inh inconclusive, VP16 counter -2%, PLK1 PBD inh -9% and RORgamma inh 10%.
For COc1ccc(CCNC(=O)CSCc2ccc([N+](=O)[O-])cc2)cc1OC the results were Sfp inh 1%, ALDH1A1 inh inconclusive, VP16 counter -1%, PLK1 PBD inh 9.5µM* and RORgamma inh 14%.
For O=S(=O)(c1ccc(Br)s1)N1CCN(c2ccc(F)cc2)CC1 the results were Sfp inh 50µM*, VP16 counter 4%, PLK1 PBD inh -5% and RORgamma inh inconclusive.
For COc1ccc2noc3c2c1C(=O)c1ccccc1-3 the results were PLK1 PBD inh 0.38µM*.
`O=C(CSc1oc(-c2cccs2)nc1S(=O)(=O)c1ccccc1)NC1CCCCC1` gave Sfp inh 40µM*, ALDH1A1 inh inconclusive, VP16 counter -6%, PLK1 PBD inh -18% and RORgamma inh inconclusive.
For CC(=O)c1c(C)[nH]c(C(=O)COC(=O)CCCOc2ccccc2)c1C the results were Sfp inh 19%, ALDH1A1 inh 7%, VP16 counter 3%, PLK1 PBD inh -6% and RORgamma inh 14%.
For COc1ccc(N2CC(C)Cn3c2nc2c3c(=O)n(Cc3ccccc3)c(=O)n2C)c(OC)c1 (stereo not drawn) the results were Sfp inh -20%, ALDH1A1 inh 32µM*, VP16 counter -11%, PLK1 PBD inh -13% and RORgamma inh inconclusive.
For CC(C)(C)c1nc2sc3c(c2c(=O)o1)CCCC3 the results were Sfp inh -7%, ALDH1A1 inh 1%, VP16 counter 0%, PLK1 PBD inh 0% and RORgamma inh 15%.
